Experimental data from PubChem BioAssay (NCATS).
Values joined by “and” are separate entries in the source; they are usually repeats but may differ in a detail not shown here. Equal values may be shown once. A number with no mark means an inactive call. Inconclusive results are not listed. Active and inactive are the calls of the source. Unless noted, no rule for the calls is given here.

Test system: not listed separately
Assay: qHTS assay to identify inhibitors of the type 1 interferon - major histocompatibility complex class I in skeletal muscle: Counter screen cell viability and HiBit confirmation (AID 1347412; active = well fitted inhibition curve with a large enough effect; also: % is scaled to controls: 0 for no effect and ±100 for the full control effect; nearly all actives have a fitted effect of over 60% in size)
Conditions: iHSKM muscle cells + IFN-b, HiBiT or CellTiter-Glo, 24 h; Potency: HiBiT; Viability, at 45.9 µM (top of the series)
Procedure, shortened: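 Luminescence read-out: Nano-Glo HiBiT lytic signal from C-terminally HiBiT-tagged HLA-B in CRISPR-edited human myoblasts, plus CellTiter Glo ATP as viability counter screen. IFN-beta 4.0 ng/ml; 24 hrs treatment at 37 C, 5% CO2.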
For `COC(=O)C1=C(C)NC(COC(N)=O)=C(C(=O)OC(C)C)C1c1cccc(Cl)c1Cl` (configuration not stated), the Potency was “inactive”.
For `CCCCC(=O)OCC(=O)[C@H]1[C@H](C)C[C@H]2[C@@H]3C[C@H](F)C4=CC(=O)C=C[C@]4(C)[C@@]3(F)[C@@H](O)C[C@@]21C`, the Potency was “inactive”.
With `CC(=O)[C@@]1(O)CC[C@H]2[C@@H]3C[C@H](C)C4=CC(=O)CC[C@]4(C)[C@H]3CC[C@@]21C` the Potency was “inactive”.

Molecular target: Nuclear receptor subfamily 1 group I member 2 (Rattus norvegicus) (UniProt Q9R1A7)
Sequence (Q9R1A7 whole entry, looked up): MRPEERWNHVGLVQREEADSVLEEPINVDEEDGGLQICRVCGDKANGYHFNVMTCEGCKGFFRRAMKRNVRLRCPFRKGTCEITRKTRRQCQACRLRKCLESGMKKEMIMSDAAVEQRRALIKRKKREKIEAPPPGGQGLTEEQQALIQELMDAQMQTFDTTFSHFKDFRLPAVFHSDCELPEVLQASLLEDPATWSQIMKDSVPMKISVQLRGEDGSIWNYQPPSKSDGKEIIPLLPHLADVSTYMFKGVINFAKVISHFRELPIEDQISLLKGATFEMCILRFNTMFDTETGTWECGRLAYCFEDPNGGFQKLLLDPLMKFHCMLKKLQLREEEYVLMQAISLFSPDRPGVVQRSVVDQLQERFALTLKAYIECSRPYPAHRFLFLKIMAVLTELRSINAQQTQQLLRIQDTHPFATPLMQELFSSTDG
Assay: qHTS assay for small molecule activators of the rat pregnane X receptor (rPXR) signaling pathway (AID 651751); also: 0% is about no effect
Conditions: rPXR reporter cells, luciferase (One-Glo), 24 h
In the case of `CCCCC(CC)COC(=O)c1ccccc1C(=O)O` (configuration not stated), the max response is reported as 1.45% and -0.807%.
With `Cc1cc(C(C)(C)C)c(O)c(C(C)(C)C)c1` the max response was -5.78% and 3.32%.
In the case of `COc1cc(C=O)ccc1O`, the max response is reported as 1.03% and -2.41%.
Work on `O=C(NO)c1ccccc1` yielded a max response of -1.37%.
`COC(=O)c1c(Cl)c(Cl)c(C(=O)OC)c(Cl)c1Cl` gave a max response of 2.2%.
In the case of `Oc1ccccc1`, the max response is reported as -2.24% and -1.02% and -2.45%.
Molecule `CCCC(=O)c1cc(O)c(O)cc1O` has a max response of -4.26%.
`Cc1ncc(CO)c(CO)c1O` gave a max response of -2.11%.
In the case of `CC(C)(c1ccc(O)cc1)c1ccc(O)cc1`, the max response is reported as 7.46% and 2.86% and -5.15%.

Test system: not listed separately
Assay: qHTS assay for small molecule activators of the human pregnane X receptor (PXR) signaling pathway (AID 720659); also: 0% is about no effect
Conditions: DPX-2 HepG2 CYP3A4-luciferase, 24 h; series mostly up to 92.3 µM
With `COc1cc(C=O)ccc1O` the outcome was “inactive”.
For `O=C(NO)c1ccccc1`, the outcome was “inactive”.
In the case of `Oc1ccccc1`, the outcome is reported as “inactive”.
With `CCCC(=O)c1cc(O)c(O)cc1O` the outcome was “inactive”.
In the case of `Cc1ncc(CO)c(CO)c1O`, the outcome is reported as “inactive”.
